“And” between values parts separate entries of the source, which are not always exact repeats. Equal values may be shown once. The source made the active and inactive calls. Rule for the calls: active = hit-call score of the fitted dose curve at least 0.9, where 1 is the maximum; inactive = score below 0.9.
read-out: Insulin Like Growth Factor 1 (IGF1), IGF1 (gene 3479); experiment: LTEA_HepaRG_IGF1: Life Technologies and Expression Analysis (LTEA) Assay for Insulin Like Growth Factor 1 (IGF1) using HepaRG (AID 2283506); details: mRNA level, 48 h; actives raise or lower the signal
Experimental: LTEA_HepaRG is a cell based, multiplexed-readout assay that uses HepaRG, a human liver cell line, with measurements taken at 48 hours after chemical dosing on a 96-well plate.LTEA_HepaRG_IGF1 is one of 102 assay component(s) measured in the LTEA HepaRG cell culture assay. It is a marker of Cell proliferation, survival, death.Data from the assay component LTEA_HepaRG_IGF1 was analyzed into 1 endpoint. This assay endpoint, LTEA_HepaRG_IGF1, was analyzed with bidirectional fitting relative to DMSO as the negative control and baseline of activity. Using a type of inducible reporter, measures of mRNA induction for gain or loss-of-signal activity can be used to understand regulation of transcription factor activity. To generalize the intended target to other relatable targets, this assay endpoint is annotated to the growth factor intended target family, where the subfamily is insulin-like.
A total of 1060 chemcials from the ToxCast library were tested in eight-point concentration-response experiments. Cell culture and cytotoxicity assays were conducted at Thermo Fisher Scientific's Custom Services facility (Madison, WI). A single lot of human HepaRG cells (Thermo Fisher Scientific, Frederick, MD) was used for the cell culture experiments. 96-well format collagen type I coated plates of human HepaRG cells were prepared using established methods. Briefly, cryopreserved HepaRG cells were thawed, plated at a density of approximately 100,000 cells/well in HepaRG Thaw, Plate, and General Purpose media (HPRG770, Thermo Fisher Scientific), and incubated for 48 hours. 0.5% DMSO was selected as vehicle control to balance the requisite need of DMSO in HepaRG cultures to maintain differentiation (for example, baseline metabolism, proportions of hepatocytes vs. cholangiocytes), while enabling further hepatic receptor pathway activation (for example, PXR and CAR) in response to chemical exposure. 48 hours after plating, the culture medium was replaced with HepaRG Serum-Free Incudtion Media. Cells were exposed to each test chemical in duplicate and maintained in CO2 incubators for another 48 hours. Chemical plates were thawed to room temperature and 200x concentrations of treatment groups were prepared. 8-point conentration-reponse curves were made with the highest exposure at 100 uM, followed by half-log dilutions, all in 0.5% DMSO. Each test plate contained variouse controls, induction positive controls (1mM phenobarbital), cytotoxicity positive controls ([…] aflatoxin B1), vehicle controls (0.5% DMSO), and total lysis controls (0.5% DMSO). Cell morphology images were taken using an Essen IncuCyte FLR automated microscope, with six 96-well plates imaged in about 24 minutes. Images were captured and exported and JPEG files. Spent culture media was transfered to black-well plates for the LDH assay, and remaining media was sorted at -80 C for later use. Cells were treated with RLT buffer and frozen until shipped for gene expression analysis. Total RNA was isolated from the cell suspension in 75 uL of Buffer RLT (Qiagen, Germantown, MD 20874) by Quintiles/Expression Analysis (Durham, NC) using a custom isolation procedure. Total RNA from each plate well was transferred to a preamplification plate. Fluidigm's 96.96 Dynamic ArrayTM (Fluidigm, Amsterdam, the Netherlands) technology was used for gene expression analyses by quantitative reverse transcription polymerase chain reaction (qRT-PCR, performed by Quintiles/Expression Analysis, Durham, NC)89. Standard TaqManTM Assays (Applied Biosystems/ThermoFisher Scientific, Foster City, CA) were used to assess the expression of 93 genes selected based on their selectivity and sensitivity to important hepatic receptors known to be modulated by environmental chemicals; importance in human hepatocyte functionality; and hepatotoxicity. […]

| SMILES | outcome | AC50 |
| --- | --- | --- |
| O=C(O)C(F)(F)C(F)(F)C(F)(F)C(F)(F)C(F)(F)C(F)(F)F | inactive |  |
| NC(=O)O | inactive |  |
| CCOP(=S)(OCC)SCSP(=S)(OCC)OCC |  | 0.0903 µM (active) |
| O=[N+]([O-])c1ccc(O)c([N+](=O)[O-])c1 |  | 27.9 µM (active) |
| CC(C)(OO)c1ccccc1 | inactive |  |
| Cc1ccccc1N | inactive |  |
| O=C(O)C(F)(F)C(F)(F)C(F)(F)C(F)(F)C(F)(F)C(F)(F)C(F)(F)C(F)(F)C(F)(F)C(F)(F)F | inactive |  |
| CCOP(=S)(OCC)Oc1nc(Cl)c(Cl)cc1Cl | inactive |  |
| CC(C)(C)CC(C)(C)c1ccc(O)cc1 | inactive |  |
| O=C(Nc1ccc2[nH]ccc2c1)c1cc2cc(F)ccc2n1Cc1cccc(F)c1 |  | 33.1 µM (active) |
| ClCC(Cl)CCl | inactive |  |
| C[C@]12CCC(=O)C[C@@H]1CC[C@@H]1[C@@H]2CC[C@]2(C)[C@@H](O)CC[C@@H]12 | inactive |  |
| CC12CC1(C)C(=O)N(c1cc(Cl)cc(Cl)c1)C2=O (stereo unspecified) |  | 18.6 µM (active) |
| CCN1CCC2(CC1)COc1cc3c(cc12)N(C(=O)c1ccc(-c2ccc(-c4nnc(C)o4)cc2C)cc1)CC3 |  | 14.5 µM (active) |
| CC(C)(C)c1cc(O)ccc1O | inactive |  |
| COc1cc(-c2ccc(N)c(OC)c2)ccc1N |  | 39.4 µM (active) and 34.4 µM (active) |

| SMILES | outcome | AC50 |
| --- | --- | --- |
| O=c1[nH]c(=O)[nH]c(=O)[nH]1 | inactive |  |
| CCC(C)(C)c1ccc(O)c(C(C)(C)CC)c1 | inactive |  |
| C=C(C)C(=O)[O][Sn]([CH2]CCC)([CH2]CCC)[CH2]CCC |  | 1.2 µM (active) |
| O=C1C2(Cl)C3(Cl)C4(Cl)C(Cl)(Cl)C5(Cl)C3(Cl)C1(Cl)C5(Cl)C24Cl (stereo unspecified) |  | 23.8 µM (active) |
| O=C(O)C(Cl)(Cl)Cl | inactive |  |
| CCC(=O)C(CC(C)N(C)C)(c1ccccc1)c1ccccc1 (stereo unspecified) | inactive |  |
| C[C@@H]1C[C@@H]([C@H](O)CC2CC(=O)NC(=O)C2)C(=O)[C@@H](C)C1 |  | 9.09 µM (active) |
| Oc1cccc2cccnc12 | inactive |  |
| Cn1sc(Cl)cc1=O | inactive |  |
| CC(=O)[O][Hg][c]1ccccc1 |  | 23.1 µM (active) |
| C=CC(=O)OCCCCCC(C)C | inactive |  |
| ClC1(Cl)C2(Cl)C3(Cl)C4(Cl)C(Cl)(Cl)C5(Cl)C3(Cl)C1(Cl)C5(Cl)C24Cl (stereo unspecified) | inactive |  |
| CCCCCCCCc1ccc(O)cc1 | inactive |  |
| CC(C)(c1ccccc1)c1ccc(O)c(C(C)(C)c2ccccc2)c1 |  | 50 µM (active) |
| CN(C)N=O | inactive |  |
